From publication PMC12820563, “FoxP3 forms a head-to-head dimer in vivo and stabilizes its multimerization on adjacent microsatellites”
The full ranking holds about 16,000 sequences; the median of “rpm ratio (pull-down/input)” is about 0.5, and the highest 2% start at about 5.5. Shown is part of a subset that was picked to be rich in the highest values.

These sequences were tested against T1, MBP-FoxP3dN (Mus musculus, UniProt Q99JB6 188-423) (assay: PD-seq (MBP pull-down with sequencing); 20 mM Tris-HCl pH 7.5, 100 mM NaCl, 1.5 mM MgCl2, 0.4 uM protein, 0.1 uM dsDNA library, 30 min, room temperature, amylose pull-down; high values mean tight binding). Conditions: protein: recombinant; tags: His6-MBP; chain copies: 2; dsDNA, one strand shown.
T1 sequence: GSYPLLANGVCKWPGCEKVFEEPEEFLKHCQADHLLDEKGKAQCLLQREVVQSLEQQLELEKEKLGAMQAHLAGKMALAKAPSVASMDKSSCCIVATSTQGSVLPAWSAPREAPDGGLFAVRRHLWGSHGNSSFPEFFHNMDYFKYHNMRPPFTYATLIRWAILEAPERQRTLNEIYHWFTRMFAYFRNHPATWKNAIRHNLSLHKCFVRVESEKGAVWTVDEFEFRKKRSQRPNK
Summary of the method: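 His6-MBP-tagged mouse FoxP3 or FoxP1 fragment lacking the N-terminus, expressed in E. coli, was mixed at 0.4 µM with 0.1 µM Klenow-filled double-stranded degenerate DNA library. Incubation was 30 min at room temperature in Tris pH 7.5 buffer with NaCl and MgCl2. Complexes were caught on amylose resin and washed three times; DNA was released with proteinase K, PCR-barcoded and Illumina-sequenced. Binding is reads-per-million enrichment, pull-down over input, with replicates pooled.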

| Sequence | binding signal |
| --- | --- |
| GATGATTGTTCTCCCAGCTGATGAATTCGTTTCCTCGAGTAAACAAATTTTCCTAATCTTTCTGTTCAAGCGCCATCTAC | 1.76 RPM ratio (pull-down/input) |
| GATGATTGTTCTCCCAGCTGATGAATTGGCGTCCTCGAGTAAACAAATTTTCCTAATCTTTCTGTTCAAGCGCCATCTAC | 1.06 RPM ratio (pull-down/input) |
| GATGATTGTTCTCCCAGCTGATGAATTTGTTGTATCGAGTAAACAAATTTTCCTAATCTTTCTGTTCAAGCGCCATCTAC | 7.55 RPM ratio (pull-down/input) |
| GATGATTGTTCTCCCAGCTGATGAATTGTTTACGTCGAGTAAACAAATTTTCCTAATCTTTCTGTTCAAGCGCCATCTAC | 7.65 RPM ratio (pull-down/input) |
| GATGATTGTTCTCCCAGCTGATGAATTTGGATACTCGAGTAAACAAATTTTCCTAATCTTTCTGTTCAAGCGCCATCTAC | 1.85 RPM ratio (pull-down/input) |
| GATGATTGTTCTCCCAGCTGATGAATTGTATTTTTCGAGTAAACAAATTTTCCTAATCTTTCTGTTCAAGCGCCATCTAC | 3.78 RPM ratio (pull-down/input) |
| GATGATTGTTCTCCCAGCTGATGAATTATGTATATCGAGTAAACAAATTTTCCTAATCTTTCTGTTCAAGCGCCATCTAC | 5.96 RPM ratio (pull-down/input) |
| GATGATTGTTCTCCCAGCTGATGAATTTTTGTTTTCGAGTAAACAAATTTTCCTAATCTTTCTGTTCAAGCGCCATCTAC | 2.51 RPM ratio (pull-down/input) |
| GATGATTGTTCTCCCAGCTGATGAATTGTTTGTCTCGAGTAAACAAATTTTCCTAATCTTTCTGTTCAAGCGCCATCTAC | 7.63 RPM ratio (pull-down/input) |
| GATGATTGTTCTCCCAGCTGATGAATTGCAGAGTTCGAGTAAACAAATTTTCCTAATCTTTCTGTTCAAGCGCCATCTAC | 0.781 RPM ratio (pull-down/input) |
| GATGATTGTTCTCCCAGCTGATGAATTGTTAAAATCGAGTAAACAAATTTTCCTAATCTTTCTGTTCAAGCGCCATCTAC | 0.291 RPM ratio (pull-down/input) |
| GATGATTGTTCTCCCAGCTGATGAATTTCTCCACTCGAGTAAACAAATTTTCCTAATCTTTCTGTTCAAGCGCCATCTAC | 0.272 RPM ratio (pull-down/input) |
| GATGATTGTTCTCCCAGCTGATGAATTTTTGTATTCGAGTAAACAAATTTTCCTAATCTTTCTGTTCAAGCGCCATCTAC | 2.57 RPM ratio (pull-down/input) |
| GATGATTGTTCTCCCAGCTGATGAATTGCCTGCGTCGAGTAAACAAATTTTCCTAATCTTTCTGTTCAAGCGCCATCTAC | 0.937 RPM ratio (pull-down/input) |
| GATGATTGTTCTCCCAGCTGATGAATTATGGAAATCGAGTAAACAAATTTTCCTAATCTTTCTGTTCAAGCGCCATCTAC | 0.4 RPM ratio (pull-down/input) |
| GATGATTGTTCTCCCAGCTGATGAATTTTTGTTGTCGAGTAAACAAATTTTCCTAATCTTTCTGTTCAAGCGCCATCTAC | 3.24 RPM ratio (pull-down/input) |
| GATGATTGTTCTCCCAGCTGATGAATTTGTGCGTTCGAGTAAACAAATTTTCCTAATCTTTCTGTTCAAGCGCCATCTAC | 3.7 RPM ratio (pull-down/input) |
| GATGATTGTTCTCCCAGCTGATGAATTCAATTGTTCGAGTAAACAAATTTTCCTAATCTTTCTGTTCAAGCGCCATCTAC | 3.36 RPM ratio (pull-down/input) |
| GATGATTGTTCTCCCAGCTGATGAATTCTATACATCGAGTAAACAAATTTTCCTAATCTTTCTGTTCAAGCGCCATCTAC | 0.559 RPM ratio (pull-down/input) |
| GATGATTGTTCTCCCAGCTGATGAATTGTGTTTCTCGAGTAAACAAATTTTCCTAATCTTTCTGTTCAAGCGCCATCTAC | 4.32 RPM ratio (pull-down/input) |
| GATGATTGTTCTCCCAGCTGATGAATTTATTGGTTCGAGTAAACAAATTTTCCTAATCTTTCTGTTCAAGCGCCATCTAC | 5.89 RPM ratio (pull-down/input) |
| GATGATTGTTCTCCCAGCTGATGAATTACACCTCTCGAGTAAACAAATTTTCCTAATCTTTCTGTTCAAGCGCCATCTAC | 0.705 RPM ratio (pull-down/input) |
| GATGATTGTTCTCCCAGCTGATGAATTATTTATTTCGAGTAAACAAATTTTCCTAATCTTTCTGTTCAAGCGCCATCTAC | 2.74 RPM ratio (pull-down/input) |

| Sequence | binding signal |
| --- | --- |
| GATGATTGTTCTCCCAGCTGATGAATTGACGCATTCGAGTAAACAAATTTTCCTAATCTTTCTGTTCAAGCGCCATCTAC | 5.74 RPM ratio (pull-down/input) |
| GATGATTGTTCTCCCAGCTGATGAATTTTGCCTGTCGAGTAAACAAATTTTCCTAATCTTTCTGTTCAAGCGCCATCTAC | 5.62 RPM ratio (pull-down/input) |
| GATGATTGTTCTCCCAGCTGATGAATTCGAGATATCGAGTAAACAAATTTTCCTAATCTTTCTGTTCAAGCGCCATCTAC | 0.404 RPM ratio (pull-down/input) |
| GATGATTGTTCTCCCAGCTGATGAATTTGGACTGTCGAGTAAACAAATTTTCCTAATCTTTCTGTTCAAGCGCCATCTAC | 0.82 RPM ratio (pull-down/input) |
| GATGATTGTTCTCCCAGCTGATGAATTTCTGTTATCGAGTAAACAAATTTTCCTAATCTTTCTGTTCAAGCGCCATCTAC | 1.07 RPM ratio (pull-down/input) |
| GATGATTGTTCTCCCAGCTGATGAATTTATGAATTCGAGTAAACAAATTTTCCTAATCTTTCTGTTCAAGCGCCATCTAC | 0.946 RPM ratio (pull-down/input) |
| GATGATTGTTCTCCCAGCTGATGAATTCTCCCACTCGAGTAAACAAATTTTCCTAATCTTTCTGTTCAAGCGCCATCTAC | 0.246 RPM ratio (pull-down/input) |
| GATGATTGTTCTCCCAGCTGATGAATTCGGATGGTCGAGTAAACAAATTTTCCTAATCTTTCTGTTCAAGCGCCATCTAC | 0.433 RPM ratio (pull-down/input) |
| GATGATTGTTCTCCCAGCTGATGAATTTAGCATCTCGAGTAAACAAATTTTCCTAATCTTTCTGTTCAAGCGCCATCTAC | 6.55 RPM ratio (pull-down/input) |
| GATGATTGTTCTCCCAGCTGATGAATTAACTGTGTCGAGTAAACAAATTTTCCTAATCTTTCTGTTCAAGCGCCATCTAC | 0.556 RPM ratio (pull-down/input) |
| GATGATTGTTCTCCCAGCTGATGAATTTCTATACTCGAGTAAACAAATTTTCCTAATCTTTCTGTTCAAGCGCCATCTAC | 0.435 RPM ratio (pull-down/input) |
| GATGATTGTTCTCCCAGCTGATGAATTTTGACGTTCGAGTAAACAAATTTTCCTAATCTTTCTGTTCAAGCGCCATCTAC | 0.933 RPM ratio (pull-down/input) |
| GATGATTGTTCTCCCAGCTGATGAATTCCTCGTATCGAGTAAACAAATTTTCCTAATCTTTCTGTTCAAGCGCCATCTAC | 0.403 RPM ratio (pull-down/input) |
| GATGATTGTTCTCCCAGCTGATGAATTCGCATGTTCGAGTAAACAAATTTTCCTAATCTTTCTGTTCAAGCGCCATCTAC | 1.95 RPM ratio (pull-down/input) |
| GATGATTGTTCTCCCAGCTGATGAATTGAGTGCCTCGAGTAAACAAATTTTCCTAATCTTTCTGTTCAAGCGCCATCTAC | 0.963 RPM ratio (pull-down/input) |
| GATGATTGTTCTCCCAGCTGATGAATTTGCCCTGTCGAGTAAACAAATTTTCCTAATCTTTCTGTTCAAGCGCCATCTAC | 0.487 RPM ratio (pull-down/input) |
| GATGATTGTTCTCCCAGCTGATGAATTTTATTGGTCGAGTAAACAAATTTTCCTAATCTTTCTGTTCAAGCGCCATCTAC | 4.94 RPM ratio (pull-down/input) |
| GATGATTGTTCTCCCAGCTGATGAATTCTGCAACTCGAGTAAACAAATTTTCCTAATCTTTCTGTTCAAGCGCCATCTAC | 5.96 RPM ratio (pull-down/input) |
| GATGATTGTTCTCCCAGCTGATGAATTTAGTTACTCGAGTAAACAAATTTTCCTAATCTTTCTGTTCAAGCGCCATCTAC | 3.04 RPM ratio (pull-down/input) |
| GATGATTGTTCTCCCAGCTGATGAATTTGTGTGCTCGAGTAAACAAATTTTCCTAATCTTTCTGTTCAAGCGCCATCTAC | 5.67 RPM ratio (pull-down/input) |
| GATGATTGTTCTCCCAGCTGATGAATTTTTTGTTTCGAGTAAACAAATTTTCCTAATCTTTCTGTTCAAGCGCCATCTAC | 0.423 RPM ratio (pull-down/input) |
| GATGATTGTTCTCCCAGCTGATGAATTGATTGTCTCGAGTAAACAAATTTTCCTAATCTTTCTGTTCAAGCGCCATCTAC | 2.86 RPM ratio (pull-down/input) |
